# Sampled rows, rich in hits. Any-hit rate of the full collection: about 2.4%.
# TMEM16A inh: blocks the mouse calcium-activated chloride channel TMEM16A; Q8BHY3; HEK293 TMEM16A/YFP iodide influx fluorescence, ionomycin; normalized B-score (activity score, 25-100; higher = stronger inhibition) at 10 µM; 310,000 compounds, 1.2% hits; AID 588511;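 active = ratio plate-corrected score three or more library SD toward inhibition, starting fluorescence score within five deviations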;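 also: score derived from kinetic fluorescence span divided by baseline fluorescence per well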
# TMEM16A act: activates or potentiates the mouse TMEM16A chloride channel | HEK293 TMEM16A/YFP-H148Q/I152L, iodide quench fluorescence; stronger effect = lower value | B-score at 10 µM | 340,000 compounds, 0.3% hits | AID 623877;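 active = fluorescence-ratio B-score plate-corrected deviation score at least 3 library SD below zero, with starting fluorescence score within 5 deviations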;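 also: channel opened by trigger with iodide after compound preincubation; score built on the fluorescence ratio of max minus min over baseline; more negative score means more quench and so TMEM16A activation or potentiation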
# TLR4 MyD88 comp: inhibitors of human TLR4-MyD88 binding; 200,000 compounds, 0.18% hits; inhibition, % at 8.4 µM; HeLa CL3-4 TLR4/MyD88 BLA complementation, FRET ratio; in the data active = inhibition above about 25%;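 also: 0% = vehicle and 100% = reference inhibitor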
# Target sequence (O00206 whole entry, looked up): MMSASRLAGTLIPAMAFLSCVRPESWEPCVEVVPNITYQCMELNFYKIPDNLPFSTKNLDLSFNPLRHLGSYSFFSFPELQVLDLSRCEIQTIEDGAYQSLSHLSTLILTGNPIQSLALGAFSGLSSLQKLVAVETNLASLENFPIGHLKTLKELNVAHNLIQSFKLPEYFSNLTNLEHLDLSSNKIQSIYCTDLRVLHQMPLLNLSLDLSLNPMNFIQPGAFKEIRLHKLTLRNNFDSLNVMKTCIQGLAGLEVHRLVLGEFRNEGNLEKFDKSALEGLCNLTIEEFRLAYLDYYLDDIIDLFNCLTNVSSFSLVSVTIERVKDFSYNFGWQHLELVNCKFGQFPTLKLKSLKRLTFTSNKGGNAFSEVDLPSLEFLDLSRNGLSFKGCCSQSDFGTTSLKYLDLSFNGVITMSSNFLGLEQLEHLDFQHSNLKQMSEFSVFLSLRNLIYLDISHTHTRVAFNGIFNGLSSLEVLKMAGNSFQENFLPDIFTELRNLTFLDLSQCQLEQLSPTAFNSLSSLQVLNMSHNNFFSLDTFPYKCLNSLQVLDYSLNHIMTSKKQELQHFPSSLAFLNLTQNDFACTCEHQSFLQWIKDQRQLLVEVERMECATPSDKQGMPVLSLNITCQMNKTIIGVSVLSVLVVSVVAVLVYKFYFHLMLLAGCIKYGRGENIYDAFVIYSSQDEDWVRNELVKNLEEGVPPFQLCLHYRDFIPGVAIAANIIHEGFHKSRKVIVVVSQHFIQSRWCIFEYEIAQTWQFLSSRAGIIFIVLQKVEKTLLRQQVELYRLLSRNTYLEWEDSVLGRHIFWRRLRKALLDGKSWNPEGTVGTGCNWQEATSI
# Target sequence (Q99836 whole entry, looked up): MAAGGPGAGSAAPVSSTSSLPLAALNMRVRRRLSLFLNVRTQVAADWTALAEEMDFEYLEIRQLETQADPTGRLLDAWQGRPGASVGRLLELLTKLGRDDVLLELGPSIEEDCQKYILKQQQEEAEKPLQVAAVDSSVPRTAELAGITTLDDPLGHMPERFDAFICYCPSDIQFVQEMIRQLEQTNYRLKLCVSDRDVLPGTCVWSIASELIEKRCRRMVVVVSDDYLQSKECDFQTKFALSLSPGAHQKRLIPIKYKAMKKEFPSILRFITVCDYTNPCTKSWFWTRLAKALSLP
# NOD2 RIPK2 PPI: blocks binding of human NOD2 to RIPK2. AID 624267. 360,000 compounds, 0.38% hits. CHO BLA complementation NOD2-RIPK2, CCF4 ratio. inhibition, % at 4.98 µM. O43353; in the data active = inhibition above about 21%;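 also: 0% = vehicle only and 100% = reference blocker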
# TLR9-MyD88 block: TLR9-MyD88 interaction inhibition; inhibition, % at 4.98 µM; 340,000 compounds, 0.21% hits; CHO BLA complementation TLR9-MyD88, CCF4 FRET ratio; Q9NR96+Q99836; AID 504734;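 active = inhibition above the mean over all tested compounds plus 3 SD, cut at about 21% in these data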;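 also: 0% = DMSO only wells and 100% = clavulanate BLA inhibitor control wells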
# m5-HT2A agonist: agonists of mouse serotonin 5-HT2A receptor (HTR2A); P35363; CHO-K1 mHTR2A beta-arrestin complementation, luminescence; percent of 30 µM serotonin response; activation, % at 7.6 µM; 360,000 compounds, 0.66% hits; AID 624169;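 active = activation above a run cutoff, the mean activation of all tested compounds plus 3 SD, cut at about 14% in these data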;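 also: 0% = plate median of compound wells and 100% = 30 µM serotonin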
# TLR9-MyD88 cf: confirmation of human TLR9-MyD88 binding inhibitors. 680 compounds, 51% hits. CHO TLR9/MyD88 BLA complementation, CCF4 FRET ratio. inhibition, % at 4.98 µM. shares compounds with TLR9-MyD88 block;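 active = mean inhibition across three repeats above about 21% taken from the earlier screen, limit read from the data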;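 also: blue over green emission ratio reports constitutive TLR9 MyD88 association via BLA complementation; 0% = DMSO vehicle wells and 100% = clavulanate BLA inhibitor wells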
# BLA nonselective: non-selective beta-lactamase inhibitors in TLR9-MyD88 counter-screen; shares compounds with TLR9-MyD88 block; CHO-BLA cells, CCF4 FRET ratio, BLA reporter; inhibition, % at 4.98 µM; 680 compounds, 7% hits; AID 540251;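 active = mean inhibition above a 50% cutoff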;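 also: counterscreen of TLR9-MyD88 hits on CMV-driven BLA in CHO-K1 cells; 0% = DMSO alone and 100% = clavulanate blocking BLA; higher means less blue over green ratio so more BLA blockade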
# TLR9 CHO tox: counter-screen for TLR9-MyD88 inhibitors: cytotoxicity in CHO cells; inhibition, % at 4.98 µM; 680 compounds, 39% hits; luminescence; shares compounds with TLR9-MyD88 block; in the data active = inhibition above about 11%
# The depositor's hits bear a star; i = inactive; · = not tested or not shown.
SMILES,TMEM16A inh,TMEM16A act,TLR4 MyD88 comp,NOD2 RIPK2 PPI,TLR9-MyD88 block,m5-HT2A agonist,TLR9-MyD88 cf,BLA nonselective,TLR9 CHO tox
O=C(CSc1nnc(CNC(=O)c2c(F)cccc2Cl)o1)Nc1ccccc1,i,i,6,-3,-11,7,·,·,·
Cc1cccc(/C=C2\Oc3cc(OS(C)(=O)=O)ccc3C2=O)c1,i,i,5,-6,-8,4,·,·,·
O=C(CCn1c(=O)oc2ccccc21)N1CCc2ccccc21,i,i,-3,-4,-1,8,·,·,·
C/C=C(/C(=C/C)c1ccc(O)cc1)c1ccc(O)cc1,i,i,5,7,-5,-2,·,·,·
Cc1ccc(Cn2c(O)c(N=O)c3ccccc32)cc1,i,i,9,13,24*,-5,1,3,5
Cc1ccc(N/N=C(\C#N)C(N)=S)cc1C,100*,i,2,-1,0,1,·,·,·
S=c1[nH]nc(-c2cccnc2)n1Cc1ccccc1,i,i,-4,2,24*,0,-3,-4,-3
Cc1[nH]c(C)c(S(=O)(=O)N2CCN(c3cccc(Cl)c3)CC2)c1C(=O)N1CCCC1,i,i,·,6,-24,-1,·,·,·
CN(C)/C=C1\C=C2C(=O)c3ccccc3N2C1=O,i,i,·,1,23*,-3,7,8,-1
Nc1nnc(SCc2ccccc2)n1-c1ccccc1,i,i,-6,-2,4,5,·,·,·
CCN(CC(=O)Nc1c(F)cccc1F)C(=O)c1cc(S(=O)(=O)N(CC)CC)ccc1N1CCCCC1,i,i,·,-2,5,0,·,·,·
COc1ccc(C(=O)/C=C/c2ccc(O)cc2)c2c1CC(O)C(C)(C)O2 (configuration not stated),·,i,·,3,23*,-10,6,5,5
Nc1nnnn1/N=C/c1cc(Cl)ccc1O,i,i,·,20,28*,2,10,11,0
CN(C1CCCCC1)S(=O)(=O)c1cccc(C(=O)Nc2ccccn2)c1,i,i,·,-2,1,5,·,·,·
O=Nc1c(O)n(Cc2ccc(Cl)cc2Cl)c2ccccc12,i,i,0,16,33*,8,23*,20,2
Cc1ccc2nc(/C=C/c3cccc(F)c3)ccc2c1,i,i,0,-5,-7,1,·,·,·
O=C(COC(=O)c1ccc2c(c1[N+](=O)[O-])C(=O)c1ccccc1C2=O)NC1CC1,i,i,7,19,25*,-7,12,-4,19*
CCCCn1c(N)c(N(CCOC)C(=O)COC(=O)c2cc(CCC)c(C)s2)c(=O)[nH]c1=O,i,i,·,0,3,4,·,·,·
Cc1ccc(-c2noc(CCCC(=O)Nc3cccnc3)n2)cc1,25*,i,5,-11,4,-3,·,·,·
c1ccc(-c2cnn3c(-c4ccccc4)c(-c4ccccc4)nc3n2)cc1,·,i,13,9,23*,0,60*,58*,-3
CC1CC(C)CN(C(=O)CSc2nnc(-c3ccco3)o2)C1 (configuration not stated),i,i,·,-6,-9,9,·,·,·
O=[N+]([O-])c1cnc(Sc2ccncn2)s1,25*,i,·,80*,31*,-1,46*,1,99*
Fc1cccc(Cl)c1CSc1nnc(-c2ccncc2)o1,i,i,·,9,-2,-1,·,·,·
Nc1nnnn1/N=C/c1cc(Cl)cc(Cl)c1O,i,i,·,6,23*,7,24*,28,-4
C/C(Cl)=C\Cn1c(O)c(N=O)c2ccccc21,i,i,8,19,21*,8,9,11,2

# Compound activity from PubChem BioAssay.
